JMJD2A Tudor inh – inhibitors of human JMJD2A Tudor domain. AID 504339. Potency, µM (series often up to 114 µM), most hits filed as inhibitors. 4.4% of 390,000 active. AlphaScreen JMJD2A-Tudor / H3K4me3 peptide binding; also: nearly all actives have a fitted effect of over 50% in size
Sfp inh – blocks B. subtilis Sfp PPTase activity | Potency, µM, usual class: inhibitors | Q9F4F7 | 3.5% of 310,000 active | Biochemical Sfp PPTase activity, qHTS;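 also: the enzyme is Sfp with the accession as filed and its product quenches rhodamine fluorescence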
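Fluorescence-quenching assay with 15 nM Sfp, 5 uM rhodamine-CoA and 12.5 uM BHQ-2-labelled ybbR peptide in pH 7.6 Hepes/MgCl2 buffer. Enzyme was pre-incubated with compound for 15 min at room temperature. Rate was taken from the 30-min fluorescence change (525/598 nm).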
BAZ2B inh – blocks human BAZ2B. Q9UIF8. AlphaScreen BAZ2B-H3K14Ac peptide displacement. Potency, µM (highest dose often 114 µM), most hits filed as inhibitors. 4.4% of 360,000 active; also: nearly all actives have a fitted effect of over 60% in size
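In this displacement format the biotinylated H3(5-23) peptide acetylated at Lys14 serves as ligand at 50 nM, with BAZ2B at 50 nM in PBS pH 7.4 containing 0.01% Tween-20. Donor and acceptor beads are 10 ug/mL final.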
HP1b binding inh – inhibitors of HP1-beta chromodomain binding to methylated histone tails; AlphaScreen HP1-beta / biotin-H3K9me3 peptide binding; Potency, µM (doses to about 114 µM), hits mostly inhibitors; 0.56% of 390,000 active; also: nearly all actives have a fitted effect of over 70% in size
Target sequence (P83916 whole entry, looked up): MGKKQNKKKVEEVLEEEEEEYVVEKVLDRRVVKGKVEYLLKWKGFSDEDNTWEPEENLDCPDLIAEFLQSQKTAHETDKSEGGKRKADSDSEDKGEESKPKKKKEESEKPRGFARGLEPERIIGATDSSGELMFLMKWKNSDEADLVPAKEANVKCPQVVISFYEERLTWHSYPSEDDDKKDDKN
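Compound inhibition of the preformed complex between 50 nM HP1-beta and 50 nM biotinylated H3K9me3 peptide was read by AlphaScreen. Buffer was PBS pH 7.4 with 0.01% Tween-20. Incubations ran 30 min at room temperature, with 10 ug/mL donor/acceptor beads.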
PLK1 PBD block – blocks phosphopeptide binding to human PLK1 polo-box domain; Plk1 PBD binding of FITC phosphopeptide, fluorescence polarization; Potency, µM, most hits filed as inhibitors; 2.8% of 360,000 active; AID 720504; also: series mostly up to about 57 µM; nearly all actives have a fitted effect of over 65% in size
G9a block – G9a (human) methyltransferase inhibition. 8.8% of 350,000 active. AID 504332. Potency, µM (series often up to 102 µM), most hits filed as inhibitors. G9a H3K9 monomethylation, AlphaScreen, 2 h; also: nearly all actives have a fitted effect of over 75% in size
Target sequence (Q96KQ7 913-1193 limits assumed): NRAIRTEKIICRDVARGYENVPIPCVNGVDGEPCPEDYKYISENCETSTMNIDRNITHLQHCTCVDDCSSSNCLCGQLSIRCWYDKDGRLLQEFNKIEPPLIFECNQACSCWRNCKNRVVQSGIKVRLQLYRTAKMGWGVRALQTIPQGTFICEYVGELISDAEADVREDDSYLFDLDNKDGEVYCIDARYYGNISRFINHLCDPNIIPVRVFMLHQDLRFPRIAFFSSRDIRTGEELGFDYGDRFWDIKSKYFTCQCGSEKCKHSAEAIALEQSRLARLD
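AlphaScreen read-out: biotin-H3K9 peptide (500 nM) methylation by 20 nM enzyme with 20 uM SAM, 2 h at room temperature after 15 min compound preincubation; anti-monomethyl H3K9 antibody plus donor/acceptor beads, 10 min dark.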
Hits are given with their value; i = inactive; ? = inconclusive; nt = not tested or not shown; [ ] = remark or other dose. In the library only some 12% were active in any assay of this set; here they are far more common. Calls follow the shape of the dose curve; as a rule, active = well fitted curve in the direction sought with a large enough effect; inconclusive = small, poorly fitted or top-dose-only effect, or another doubt; inactive = no such curve, though single readings can be large; an effect the other way counts as inactive or inconclusive.

SMILES	JMJD2A Tudor inh	Sfp inh	BAZ2B inh	HP1b binding inh	PLK1 PBD block	G9a block
S=c1[nH]nc(COc2ccccc2)n1/N=C/C=C/c1ccco1	20µM	56µM	45µM	?	?	nt
CCc1ccc(S(=O)(=O)NC(=S)Nc2ccccc2)cc1	i	15.8µM	i	i	26.7µM	17.8µM
CCc1c(C)sc2c1CCN(C(=O)Nc1cc(Cl)c(OC)cc1OC)C2c1ccccc1 (centres undefined)	?	nt	?	?	nt	i
CCN(CCCNC(=O)CSc1cc(=O)n(CC)c2ccccc12)c1ccccc1	50.1µM	nt	?	?	nt	?
O=C(Nc1ccc(Cl)cc1)[C@@H]1[C@@H]2C(=O)N(c3ccc(Cl)cc3Cl)C(=O)[C@@H]2[C@H]2C=CC=NN21	nt	i	?	nt	nt	?
COC(=O)c1ccc(C(=O)OC)c(NC(=O)c2cc3nc(-c4ccc(C)cc4)cc(C(F)(F)F)n3n2)c1	i	nt	i	i	nt	i
CSc1ccc(CN2CCSCC2)cc1	13µM	i	79µM	?	i	13µM
O=C(O)/C=C\C(=O)Nc1ccccc1F	i	i	i	i	i	?
COc1ccc2nc(SCC(=O)c3c(N)n(C4CC4)c(=O)[nH]c3=O)[nH]c2c1	i	nt	i	i	i	7.08µM
COc1cc(NC(C)CCCNC(C)C)c2ncccc2c1OC (centres undefined)	0.89µM	nt	nt	?	i	nt
COc1ccc(-c2csc(NC(=O)CSc3ccc(Br)cc3)n2)c(OC)c1	i	i	?	i	i	25µM
COc1cccc(-c2nc(N3CCN(c4ccccc4)CC3)c3ccccc3n2)c1O	?	i	i	?	i	i
O=C(Cn1cnc([N+](=O)[O-])n1)N/N=C/c1ccccc1O	?	i	14µM	i	i	i
O=C(CCN1C(=O)c2ccccc2C1=O)CN1CCOCC1	i	i	i	i	i	50.1µM
O=c1cc(NS(=O)(=O)c2ccccc2)nc(SCc2ccc(Cl)cc2)[nH]1	i	i	79µM	i	i	i
Cc1ccc(OCCCNCCO)c(Br)c1	i	i	i	i	i	i
Cc1ccsc1C1NC(=O)c2ccccc2N1 (centres undefined)	i	i	i	i	i	?
COc1cc(OC)c2c(-c3ccccc3)cc(=O)oc2c1C(CCN1CCN(c2ccccc2)CC1)c1ccc(N(C)C)cc1 (centres undefined)	4.47µM	i	4.47µM	?	i	?
N#Cc1cccc(NC(=O)N2CC[C@@]3(CCCN(C(=O)c4csnn4)C3)C2)c1	nt	i	nt	nt	nt	i[12.7 µM]
O=C(CNc1cc(S(=O)(=O)N2CCOCC2)ccc1N1CCCC1)Nc1ccc(Cl)cc1F	nt	nt	nt	nt	i	nt
CCCCn1c(N)c(N(CCOC)C(=O)CN2c3ccccc3CC2C)c(=O)[nH]c1=O (centres undefined)	i	i	i	i	i	20µM
CCc1cccc(NC(=O)Cn2c(=O)ccc3cc(S(=O)(=O)N4CCC(C)CC4)ccc32)c1	i	nt	i	i	nt	i
Cc1cc(=O)n(CCCO)c(O)c1C#N	i	i	i	i	i	45µM
COc1ccc2[nH]c(C)c(CCNC(=S)Nc3ccc(F)cc3)c2c1	?	i	nt	i	i	56µM
O=C(CCS(=O)(=O)c1ccc(Br)cc1)NCc1ccc(F)cc1	i	i	39.8µM	i	i	?
SMILES	JMJD2A Tudor inh	Sfp inh	BAZ2B inh	HP1b binding inh	PLK1 PBD block	G9a block
CN(Cc1ccccc1)C(=O)COC(=O)c1cncc(Br)c1	i	i	i	i	i	i
COc1ccc(CCNC(=O)CCc2c(C)c3cc4c(C)coc4cc3oc2=O)cc1	i	nt	i	i	nt	i
O=C(Cc1ccccc1)Nc1ccc(Cl)cn1	i	i	i	i	i	i
COc1cccc(C(=O)C(CCC#N)c2ccccc2)c1 (centres undefined)	nt	nt	nt	nt	i	nt
O=C(CNC1CCCCC1)N1CCc2ccccc2C1	3.2µM	?	71µM	i	i	i[12.7 µM]
O=C(NNC(=S)Nc1ccccc1)c1ccccc1[N+](=O)[O-]	i	i	i	i	i	31.6µM
O=C(CCc1cn(Cc2ccccc2Cl)c2ccccc12)NC1CCCCC1	i	nt	i	i	nt	i
COc1ccc(N=c2nc(-c3ccccc3)n(-c3ccc(C)cc3)s2)cc1	i	nt	nt	i	nt	nt
COCCN(CC(=O)Nc1cccc(C)c1C)C(=O)c1oc2ccccc2c1C	i	nt	nt	i	i	nt
CCOc1cc(N2CCOCC2)c(OCC)cc1NC(=O)CSc1ncccc1C(=O)O	i	nt	nt	i	i	nt
O=c1c2ccccc2[nH]c(=S)n1CCCN1CCOCC1	i	i	i	i	i	17.8µM
CCOC(=O)c1c(CN2CCN(c3ccccc3)CC2)oc2cc(Br)c(O)cc12	50µM	i	?	i	i	50µM
